According to PubChem BioAssay (EPA / NIEHS):
Active and inactive are the calls of the source. How the source made its calls: active means hit-call score of the fitted dose curve at least 0.9, where 1 is the maximum; inactive means score below 0.9.

Assay: CEETOX_H295R_CORTIC_noMTC: CeeTox H295R High-throughput Steroidogenesis Assay for Corticosterone (CORTIC), maximum tolerated concentration (MTC) filtered results only (AID 2283917)
Settings: actives raise or lower the signal
Outline: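 Corticosterone secreted into the medium was measured by reverse-phase C18 HPLC with tandem MS after MTBE extraction. Cells (H295R) had 48 h forskolin (10 uM) stimulation before 48 h chemical exposure; gain or loss of signal was fitted relative to DMSO.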

| SMILES | AC50 | outcome |
| --- | --- | --- |
| NC(=Nc1ccccc1)Nc1ccccc1 | 39.1 µM (active) |  |
| C=CCc1ccc(OC)c(OC)c1 |  | inactive |
| O=C(Oc1ccccc1)c1cccc(C(=O)Oc2ccccc2)c1 |  | inactive |
| Nc1nc(=S)c2[nH]cnc2[nH]1 | 33.3 µM (active) |  |

Assay: CEETOX_H295R_DOC_noMTC: CeeTox H295R High-throughput Steroidogenesis Assay for DOC, maximum tolerated concentration (MTC) filtered results only (AID 2283918)
Settings: actives raise or lower the signal
Outline: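 H295R cells prestimulated 48 h with 10 uM forskolin, then exposed 48 h to chemical in 0.1% DMSO. 11-Deoxycorticosterone in medium measured by MTBE extraction and HPLC-MS/MS; bidirectional fit vs DMSO, no MTC filter.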

| SMILES | AC50 | outcome |
| --- | --- | --- |
| NC(=Nc1ccccc1)Nc1ccccc1 | 50 µM (active) |  |
| C=CCc1ccc(OC)c(OC)c1 |  | inactive |
| O=C(Oc1ccccc1)c1cccc(C(=O)Oc2ccccc2)c1 |  | inactive |
| Nc1nc(=S)c2[nH]cnc2[nH]1 | 35.4 µM (active) |  |

Assay: CEETOX_H295R_PROG_noMTC: CeeTox H295R High-throughput Steroidogenesis Assay for Progesterone (PROG), maximum tolerated concentration (MTC) filtered results only (AID 2283920)
Settings: actives raise or lower the signal
Outline: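 Readout: medium progesterone by MTBE extraction, reverse-phase C18 HPLC, ESI-positive MS/MS. Human H295R cells, 10 uM forskolin pretreatment 48 h, chemical 48 h in 0.1% DMSO. Gain or loss fitted against DMSO baseline.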

| SMILES | outcome | AC50 |
| --- | --- | --- |
| NC(=Nc1ccccc1)Nc1ccccc1 | inactive |  |
| O=C(Oc1ccccc1)c1cccc(C(=O)Oc2ccccc2)c1 | inactive |  |
| Nc1nc(=S)c2[nH]cnc2[nH]1 |  | 78.8 µM (active) |
